From PubChem BioAssay
Compounds with a hit are over-represented: about 2.1% of the library has one in this group of screens.
PrPC surface inh: inhibitors of human cell surface prion protein PrPC, primary screen, cell-based, TR-FRET; Major prion protein (Homo sapiens), P04156; TR-FRET read-out; inhibition, % at 13.8 µM; actives 0.43% (n = 370,000); in the data active = inhibition above about 24%; also: 0% = median of the test wells and 100% = reference compound wells
PfHsp40 yeast: rescue of yeast from PfHsp40 toxicity, primary screen, S. cerevisiae, ATP luminescence | S. cerevisiae expressing PfHsp40, growth rescue | growth rescue, % at 12.5 µM | actives 0.68% (n = 340,000) | AID 504582, 2011; in the data active = growth rescue above about 28%, passing the limit was not always enough;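 also: yeast W303a lacking pdr1 and pdr3 grown in galactose medium; growth measured after three days at 30 °C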
PrP UTR inh: inhibition of PrP 5' UTR reporter expression; AID 488862, 2010; inhibition, % (concentration not given with the values); cell-based PrP 5' UTR mRNA reporter, plate reader; actives 0.35% (n = 340,000); in the data active = inhibition above about 52%; also: 0 = median of the neutral control wells
BJeLR viability: MLPCN primary cell-based screen for lethality selective to Ras in HRASV12 cells; actives 0.17% (n = 300,000); BJeLR (HRASV12) viability, CellTiter-Glo ATP luminescence, 48 h; inhibition, % (no concentration beside the values); in the data active = inhibition above about 50%
VHR inh abs: VHR1 phosphatase inhibitors, primary screen, biochemical, absorbance, uHTS | Dual specificity protein phosphatase 3 (Homo sapiens), P51452 | recombinant VHR phosphatase, pNPP absorbance | inhibition, % at 13.3 µM | actives 0.52% (n = 290,000); in the data active = inhibition above about 50%
Target sequence (P51452 whole entry, looked up): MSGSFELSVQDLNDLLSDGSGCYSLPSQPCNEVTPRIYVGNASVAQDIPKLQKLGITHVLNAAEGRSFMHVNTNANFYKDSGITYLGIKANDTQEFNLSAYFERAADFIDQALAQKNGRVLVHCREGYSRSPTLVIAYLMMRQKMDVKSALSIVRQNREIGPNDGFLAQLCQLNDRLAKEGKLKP
MazF activator: activators of E. coli MazEF toxin-antitoxin RNase, primary screen, biochemical, fluorescence, uHTS; Endoribonuclease toxin MazF (Escherichia coli (strain K12)), P0AE70; FAM/BHQ RNA-DNA oligo cleavage fluorescence, 5 h; activation, % at 20 µM; actives 0.32% (n = 350,000); AID 504720, 2011; in the data active = activation above about 50%
Target sequence (P0AE70 whole entry, looked up): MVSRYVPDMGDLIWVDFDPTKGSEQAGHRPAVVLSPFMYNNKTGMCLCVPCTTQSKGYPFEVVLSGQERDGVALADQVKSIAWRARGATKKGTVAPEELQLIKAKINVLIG
PrP 5UTR single: prion 5' UTR mRNA inhibition, cherry-pick retest | actives 48% (n = 1,100) | inhibition, % at 2.5 µM | cell-based prion protein 5' UTR reporter, plate reader | AID 504592, 2011 | shares compounds with PrP UTR inh; in the data active = inhibition above about 54%
Numbers without * were called inactive.

OC(c1ccccc1)(c1ccccc1)C1CCN(CCCNc2ccccc2F)CC1 was read as PrPC surface inh -21.
`CCCCN=C(C)C1=C(O)CSC1=O` gave PrPC surface inh 4, PfHsp40 yeast -1, PrP UTR inh 78*, BJeLR viability -4, VHR inh abs 26, MazF activator 5 and PrP 5UTR single -1.
CCOc1ncccc1C(=O)N1CCN(c2cccc(C)c2C)CC1 was read as PrPC surface inh 6, PfHsp40 yeast 0, PrP UTR inh 70*, BJeLR viability 39, VHR inh abs 12, MazF activator -7 and PrP 5UTR single 86*.
`CCOc1ccc(S(=O)(=O)Nc2cc(OC)ccc2OC)cc1` gave PrPC surface inh 16, PfHsp40 yeast 1, PrP UTR inh 60*, BJeLR viability 46, VHR inh abs -6, MazF activator 11 and PrP 5UTR single 88*.
For COCCNC(=S)N(CCc1c(C)[nH]c2ccc(C)cc12)Cc1ccco1 the results were PrPC surface inh 3, PfHsp40 yeast 0, PrP UTR inh -8, BJeLR viability -2, VHR inh abs 18 and MazF activator -5.
For Cc1ccc(C(=O)NNC(=S)NC(=O)c2ccccc2)cc1 the results were PrPC surface inh 17, PfHsp40 yeast 17, PrP UTR inh -17, BJeLR viability 3 and MazF activator -13.
`CC1CCCC=CC2CC(OC(=O)CN(C)C)CC2C(O)C=CC(=O)O1` (configuration not stated) gave PrPC surface inh 90*, PfHsp40 yeast 0, PrP UTR inh 81*, MazF activator 3 and PrP 5UTR single 90*.
Screening O=C(O)c1ccc(NC(=O)C2C3CCC(C3)C2C(=O)O)cc1 (configuration not stated) returned PrPC surface inh 0, PfHsp40 yeast 0, PrP UTR inh -7, BJeLR viability -7, VHR inh abs 12 and MazF activator 9.
`C[C@@H]1CC=C[C@H]2[C@H]1C(=O)N(Cc1ccccc1)[C@H]2c1ccc(-c2cc3ccccc3s2)cc1F` gave PrPC surface inh -2, PfHsp40 yeast -1, PrP UTR inh -74, BJeLR viability -2, VHR inh abs 7 and MazF activator -2.
Cc1c(C(=O)N/N=C/c2ccc(Cl)cc2)[nH]c2ccc(Cl)cc12 was read as PrPC surface inh 5, PfHsp40 yeast 0, PrP UTR inh 61*, BJeLR viability 7, VHR inh abs 34, MazF activator 6 and PrP 5UTR single 78*.
For O=C(NCCc1ccccc1)c1ccc2c(c1)OCCO2 the results were PrPC surface inh 4, PfHsp40 yeast 1, PrP UTR inh 88*, BJeLR viability -2, VHR inh abs 14, MazF activator 4 and PrP 5UTR single 83*.
For Cn1c2ccccc2c(=O)c2c(=O)n(Cc3ccco3)c(-c3ccc(Cl)cc3Cl)nc21 the results were BJeLR viability -3 and VHR inh abs 4.
Screening Cc1ccc(C2c3[nH]c4ccccc4c3C[C@H]3C(=O)N(c4ccccc4C(=O)N4CCC[C@H]4C(=O)O)C(=O)N23)cc1 (some centres not stated) returned PrPC surface inh -1, PfHsp40 yeast 15, PrP UTR inh -4, BJeLR viability 2, VHR inh abs 21 and MazF activator 0.
Cc1c(C)c2ccc(OCC(=O)Nc3ccccn3)c(C)c2oc1=O was read as PrPC surface inh -3, PfHsp40 yeast -1, PrP UTR inh 93*, BJeLR viability 29, VHR inh abs 2, MazF activator -1 and PrP 5UTR single 94*.
`CCCCCn1c(C)c(CC(=O)Nc2ccc(Oc3cccnc3)c(C)c2)c2ccccc21` gave PrPC surface inh 12.
Screening Fc1ccc(-n2nnc(-c3cnc4ccccc4c3)n2)cc1 returned PrPC surface inh -4, PfHsp40 yeast 2, PrP UTR inh 71*, BJeLR viability 8, VHR inh abs 14, MazF activator 4 and PrP 5UTR single 54*.
